Compound activity: PubChem BioAssay, several laboratories
Peg3 prom inh – inhibitors of Peg3 promoter; HeLa PEG-Prom luciferase reporter, luminescence, overnight; inhibition, % at 20 µM; 360,000 compounds, 1.7% hits;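 active = inhibition of at least 50% at 20 µM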
EWS-Fli block – blocks EWS/Fli oncoprotein-driven transcription; A673 NR0B1-luciferase reporter, viability-normalised; inhibition, % at 12.6 µM; 350,000 compounds, 0.67% hits;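 active = mean inhibition of at least 50% after viability correction, with every replicate also passing that limit; inconclusive = mean reaches 50% but only one of two replicates passes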;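 also: firefly luciferase signal divided by Alamar Blue viability fluorescence both relative to DMSO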
PAX8 reporter – inhibitors of PAX8 transcriptional activity in RMG-I cells | RMG-I TPO-luciferase reporter, SteadyGlo, 24 h | inhibition, % at 12.6 µM | 360,000 compounds, 1.2% hits | AID 652154;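 active = mean replicate inhibition at least 60% with every replicate also reaching 60%; inconclusive = only one of the two criteria is met; inactive = mean below 60% and not all replicates reaching 60%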;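 also: luciferase light reporting Pax8 driven TPO promoter activity; plate controls were median of neutral control wells for no effect and mitoxantrone controls for full effect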
MITF TRPM1 inh – reduces MITF-dependent TRPM1 promoter luciferase signal | SK-MEL-5 TRPM1 promoter luciferase, 24 h | 330,000 compounds, 0.83% hits | inhibition, % at 12.5 µM;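 active = mean inhibition across replicates of 60% or more, whatever share of single replicates reaches that level; inconclusive = some that reach 60%, reason not given; inactive = mean inhibition across replicates below 60%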
ABHD5 PLIN5 PPI – inhibitors of human ABHD5-perilipin-5 interaction | Split G. princeps luciferase complementation, luminescence, 4 h | inhibition, % at 4 µM | 360,000 compounds, 0.78% hits;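 active = inhibition above the mean inhibition across every tested compound plus 3 SD, cut at about 22% in these data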;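 also: 0% = DMSO only wells and the 100% control is not disclosed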
Shn3 inh set2 – reduces Shn3 3'UTR luciferase signal in osteoblasts | Clone20 osteoblast Shn3 3'UTR firefly luciferase, 24 h | inhibition, % at 12.5 µM | 360,000 compounds, 0.52% hits | AID 588674;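 active = mean inhibition of at least 75% with every replicate also reaching 75%; inconclusive = mean inhibition at least 75% but some replicate below; inactive = mean inhibition below 75%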;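 also: 0% = median of neutral control wells and 100% = pilot-screen positive control compound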
ABHD5 PLIN5 conf – ABHD5-PLIN5 interaction inhibition, confirmed; inhibition, % at 4 µM; biochemical ABHD5-PLIN5 interaction, luminescence; 2,200 compounds, 67% hits; shares compounds with ABHD5 PLIN5 PPI; AID 651612; in the data active = inhibition above about 23%;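 also: 0% = DMSO vehicle wells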
HNF4 split-luc – active in HNF4 split-luciferase counter-screen for ABHD5-PLIN5 inhibitors | shares compounds with ABHD5 PLIN5 PPI | HNF4 dimerization, luminescence, biochemical | inhibition, % at 4 µM | 2,200 compounds, 77% hits | AID 651674;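 active = mean inhibition across replicate wells exceeding the computed hit threshold, cut at about 13% in these data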;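 also: light from luciferase halves that rejoin when HNF4 fusion proteins dimerize; 0% = DMSO only wells and the 100% control is not given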
Target sequence (P41235 whole entry, looked up, the tested form may be a part): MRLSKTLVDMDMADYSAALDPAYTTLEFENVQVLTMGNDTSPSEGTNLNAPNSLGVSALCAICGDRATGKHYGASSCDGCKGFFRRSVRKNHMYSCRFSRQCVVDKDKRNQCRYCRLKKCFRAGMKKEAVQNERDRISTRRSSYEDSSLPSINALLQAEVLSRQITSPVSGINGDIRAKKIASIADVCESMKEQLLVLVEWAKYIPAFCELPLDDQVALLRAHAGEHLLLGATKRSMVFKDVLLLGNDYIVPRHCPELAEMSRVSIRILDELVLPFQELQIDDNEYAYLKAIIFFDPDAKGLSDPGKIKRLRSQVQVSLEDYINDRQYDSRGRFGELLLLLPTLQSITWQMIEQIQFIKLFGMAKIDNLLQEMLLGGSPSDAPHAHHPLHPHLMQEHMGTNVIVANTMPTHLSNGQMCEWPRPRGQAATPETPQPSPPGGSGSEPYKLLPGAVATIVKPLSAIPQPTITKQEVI
* = called active by the depositor; u = inconclusive; x = not tested or not shown; ! = not active in a repeat. In the library only some 3% were active in any assay of this set; here they are far more common.

SMILES | Peg3 prom inh | EWS-Fli block | PAX8 reporter | MITF TRPM1 inh | ABHD5 PLIN5 PPI | Shn3 inh set2 | ABHD5 PLIN5 conf | HNF4 split-luc
O=C(c1cnccn1)N1CC[C@@H]2[C@H]1c1cc(-c3ccccc3)ccc1N[C@@H]2CO | x | -5 | -36 | x | x | x | x | x
CC(C)(C)c1ccc(/C=C(\C#N)C(=O)NC2CC2)cc1 | -5 | -10 | -13 | x | 28* | 4 | 47* | 35*
CCN(CC)CCN(C(=O)c1ccc(S(=O)(=O)N(C)C2CCCCC2)cc1)c1nc2c(C)cccc2s1 | -5 | x | 21 | 11 | -9 | 9 | x | x
Cc1noc(C)c1S(=O)(=O)Nc1ccc2c(c1)CC(=O)N([C@@H](C)CO)C[C@H](C)[C@@H](CN(C)Cc1ccc(Cl)c(Cl)c1)O2 | x | -5 | 1 | x | x | x | x | x
C[C@H](CO)N1C[C@H](C)[C@@H](CN(C)CC2CCCCC2)OCCCC[C@H](C)Oc2ccc(NS(=O)(=O)c3ccccc3)cc2C1=O | x | 4 | -3 | x | x | x | x | x
Oc1cccc(Nc2nc(N3CCOCC3)nc(N3CCOCC3)n2)c1 | 7 | -8 | 35 | -7 | 25* | 25 | 9 | 15*
O=C(O)CCc1ccc(-c2ccc(Cl)cc2)o1 | -46 | x | x | -3 | 43* | 2 | -2 | 10
CN(C)CCOc1ccc(-c2c(-c3ccsc3)sc3ccccc23)cc1 | 98* | 4 | -10 | 3 | 29* | -5 | 12 | -2
Cc1ccc(S(=O)(=O)Nc2ccc3c(c2)C(=O)N([C@H](C)CO)C[C@@H](C)[C@H](CN(C)C(=O)Nc2ccc4c(c2)OCO4)OCCCC[C@H](C)O3)cc1 | x | -5 | -26 | x | x | x | x | x
COc1cc(CO)cc(I)c1O[C@H]1C=C(C(=O)NCCO)C[C@@H](NCc2ccccc2F)[C@@H]1O | x | -1 | -3 | x | x | x | x | x
CC=Cc1ccc2n(c1=O)C[C@H]1[C@H](CO)[C@@H](C(=O)NCC3CC3)N(Cc3ccccn3)[C@@H]21 (mixture of isomers) | x | 4 | -3 | x | x | x | x | x
CCOc1cc(N)c(Cl)cc1C(=O)NCC1CN(Cc2ccc(F)cc2)CCO1 (stereo not given) | -9 | 8 | -9 | -22 | 71* | -7 | 78* | 33*
CN1C(=S)N(c2cccnc2)C(=O)/C1=C\c1ccc(C(C)(C)C)cc1 | 3 | 10 | -12 | -15 | 38* | 10 | 65* | 55*
NC(Cc1ccc(F)cc1)c1csc(Nc2nccc(C(F)(F)F)n2)n1 (stereo not given) | 44 | 5 | 15 | x | 1 | 12 | x | x
COC(=O)CN1C(=O)N/C(=C/c2ccc(C)o2)C1=O | 9 | -3 | 16 | 6 | 25* | 4 | 14 | 49*
CCCn1c2c(c(=N)c3c1CCC3)CCC2 | 10 | 21 | 19 | 10 | -7 | 10 | x | x
O=C(Cc1ccncc1)N[C@H]1CC[C@@H](CCn2cc(-c3ccccc3F)nn2)O[C@H]1CO | x | 0 | 1 | x | x | x | x | x
COc1ccc(-c2cnc3c(c2)C(=O)N([C@@H](C)CO)C[C@@H](C)[C@H](CN(C)S(=O)(=O)c2ccc(OC)cc2)O3)cc1 | x | 2 | x | x | x | x | x | x
CC(C)CC#Cc1ccc2c(c1)O[C@@H](CN(C)C(=O)NC1CCCC1)[C@H](C)CN([C@H](C)CO)S2(=O)=O | x | 25 | x | x | x | x | x | x
COc1cc(/C=C/c2[nH]c(=O)[nH]c(=O)c2[N+](=O)[O-])cc([N+](=O)[O-])c1O | 8 | -5 | 1 | x | 33* | 6 | 44* | 33*
Cc1ccc(SC2=C(Sc3ccc(C)cc3)C(=O)c3ccccc3C2=O)cc1 | -168 | 41 | 13 | 22 | 25* | -17 | 63* | 12*
COc1cccc(CNC(=O)C[C@H]2CC[C@H](NC(C)=O)[C@@H](CO)O2)c1 | x | 1 | -2 | x | x | x | x | x
O=C(O)C[C@H]1C[C@H]2c3cc(NC(=O)CC4CC4)ccc3O[C@H]2[C@H](CO)O1 | x | -2 | -12 | x | x | x | x | x
O=C(N/N=C/c1ccccc1)C(=O)N/N=C/c1ccccc1 | 4 | 0 | -6 | -7 | 1 | -3 | x | x
O=C1c2cccc3cccc(c23)C(=O)N1CC1CCN(CC(O)COc2ccc3ccccc3c2)CC1 (stereo not given) | 100* | 26 | 30 | 9 | 26* | 48 | 10 | 1
SMILES | Peg3 prom inh | EWS-Fli block | PAX8 reporter | MITF TRPM1 inh | ABHD5 PLIN5 PPI | Shn3 inh set2 | ABHD5 PLIN5 conf | HNF4 split-luc
Nc1ccccc1SC(CC(=O)c1ccccc1)c1cccc([N+](=O)[O-])c1 (stereo not given) | 8 | 1 | -65 | x | 76* | -10 | 39* | 100*
C[C@@H]1CN([C@@H](C)CO)C(=O)c2cc(NC(=O)CCC(F)(F)F)ccc2O[C@@H](C)CCCCO[C@@H]1CN(C)S(=O)(=O)c1ccccc1 | x | -2 | -8 | x | x | x | x | x
COc1ccc(-n2nc3c(N4CCC(C(=O)NCc5ccco5)CC4)nnc(C)c3c2C)cc1 | -15 | x | x | 0 | 9 | 11 | x | x
COc1ccc(S(=O)(=O)Nc2cccc3c2O[C@H](CN(C)CC2CCCCC2)[C@H](C)CN([C@H](C)CO)C3=O)cc1 | x | 0 | -7 | x | x | x | x | x
CCN(CC)S(=O)(=O)c1ccc(N2CCc3ccccc3C2)nc1 | -77 | x | 3 | -33 | 44* | -12 | 61* | 72*
O=C1Nc2ccc(Cl)cc2/C1=C/C1CC=CCC1 (stereo not given) | 32 | x | 24 | -3 | 30* | -10 | 55* | 39*
Cc1ccc(CN2C(=O)C(=O)c3cc(C)ccc32)cc1 | -12 | 12 | 12 | -1 | 30* | -5 | 25* | 43*
C=CCOc1cccc(/C=C2\C(=O)N(Cc3ccc(C)cc3)C(C)=C2C(=O)OC)c1 | 42 | 20 | 0 | -13 | 12 | 13 | x | x
Cc1oc(-c2ccc(Cl)cc2)cc1C(=O)O | -178 | -48 | -55 | -44 | -7 | -43 | x | x
O=C(Nc1ccc(Cl)c(Cl)c1)c1ccc(Cl)c(Cl)c1 | -127 | -64 | -90 | -51 | -16 | -45 | x | x
O=C(O)c1ccc(Nc2cc(Cl)c3nonc3c2[N+](=O)[O-])cc1 | 13 | -3 | -117 | 0 | 31* | -29 | 63* | 95*
CCc1ccc(S(=O)(=O)/N=C2\C=C(NS(=O)(=O)c3ccccc3)C(=O)c3ccccc32)cc1 | -33 | -107 | 3 | 20 | -6 | -3 | x | x
CCC(=O)N(C)C[C@@H]1Oc2ncc(C#CCC(C)C)cc2C(=O)N([C@H](C)CO)C[C@@H]1C | x | -2 | x | x | x | x | x | x
Cc1cccc(C)c1NC(=O)C(CCc1ccccc1)n1c(=O)c(-c2ccccc2)nc2ccccc21 (stereo not given) | x | -2 | 16 | x | 26* | x | 31* | 13*
C=C[C@]1(C)C[C@@H](OC(=O)CSCCN(CC)CC)[C@]2(C)C(C)CC[C@]3(CCC(=O)[C@H]32)[C@@H](C)[C@@H]1O (stereo not given in full) | -27 | 2 | -1 | -6 | 23*! | 13 | 33* | 1
